# The list is not random: actives were taken first. Their share in the collection is about 21%.
# AMA1 RON2 block = AMA1-RON2 (P. falciparum) interaction inhibition; AlphaScreen AMA1-biotinylated RON2 peptide binding; 360,000 compounds, 0.2% hits; Potency, µM (series often up to 58.2 µM), for inactives: at the top dose activity change, negative = inhibition, usual class: inhibitors;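 further: potency means the concentration at half of the fitted maximal effect; 0% = vehicle wells and -100% = peptide control; nearly all actives have a fitted effect of over 45% in size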
#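 AMA1 (3D7) with his tag at 25 nM final met compounds first, then biotinylated RON2 peptide at 25 nM; detection used donor plus acceptor beads, 10 µg/mL apiece, read by AlphaScreen after 30 min at room temperature.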
# Pf growth 48h = inhibits P. falciparum growth in the first generation, 48 h. P. falciparum luciferase growth in erythrocytes, 48 h. Potency, µM (titrated, usually from 28.7 µM), without a hit: at the highest dose activity change, negative = inhibition, most hits filed as inhibitors. 310,000 compounds, 5.9% hits; further: potency means the concentration at half of the fitted maximal effect; on the % scale 0 is the no-effect control and ±100 the full control effect
#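 Compounds are pin-transferred into medium, infected erythrocytes (2% hematocrit, 0.1% parasitemia final) are added, and plates sit one parasite generation at 37 C in 5% CO2. Detection reagent is then added and luminescence measured.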
# Shiga toxin inh = inhibitors of Shiga toxin in Vero cells; Vero cells, Shiga toxin protein synthesis inhibition reporter; inhibition, % at 38.7 µM; 290,000 compounds, 9.2% hits; in the data active means inhibition mostly above about 28%, no sharp cut-off; inactive means mostly below about 43%; further: 0% is about no effect
# HCV inhibitor = HCV inhibition. Huh7.5.1 HCVcc-Cre infection, luciferase reporter, 44 h. AID 651820. Potency, µM (series often up to 41.8 µM), without a hit: at the top dose activity change, negative = inhibition, actives largely listed as inhibitors. 340,000 compounds, 3.4% hits; further: potency means the concentration at half of the fitted maximal effect; on the % scale 0 is the no-effect control and ±100 the full control effect
#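 Seed cells (1,000/well) for 4 h; treat with compound and infect with HCVcc-Cre, moi about 0.5. Incubate 44 h, then detect luciferase activity.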
# Pf growth 96h = P. falciparum growth inhibition at 96 hour, primary screen for plastid delayed-death inhibitors. P. falciparum luciferase reporter growth, 96 h. Potency, µM (doses to about 28.7 µM), for inactives: top-dose activity change, negative = inhibition, hits mostly inhibitors. 320,000 compounds, 6.9% hits. AID 504834; further: potency means the concentration at half of the fitted maximal effect; on the % scale 0 is the no-effect control and ±100 the full control effect
#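 P. falciparum expressing integrated firefly luciferase grown in erythrocytes (2% hematocrit, 0.05% parasitemia final) with compounds for 96 hours at 37 C, 5% CO2. Growth inhibition read as loss of luminescence after adding luciferase detection reagent.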
# CHX counter = counter-screen for Shiga toxin inhibitors: cycloheximide protein synthesis inhibition; cell reporter, cycloheximide protein synthesis inhibition counterscreen; max response, %; AID 2314; 300,000 compounds, 12% hits; in the data active means max response mostly above about 13%, no sharp cut-off; inactive means mostly below about 14%; further: read at 38.3 µM for the half of the compounds with a filed dose; 0% is about no effect
# An asterisk follows results filed as active; i = inactive; ? = inconclusive; · = no result shown; [ ] = remark or other dose. Unless noted, the call rests on the fitted dose curve; in most records, active means well fitted curve in the direction sought with a large enough effect; inconclusive means small, poorly fitted or top-dose-only effect, or another doubt; inactive means no such curve, though single readings can be large; an effect the other way counts as inactive or inconclusive.
SMILES,AMA1 RON2 block,Pf growth 48h,Shiga toxin inh,HCV inhibitor,Pf growth 96h,CHX counter
COc1ccc(S(=O)(=O)N2CCc3ccccc32)cc1C(=O)O,11%,1%,·,2%,91%,-4
O=C(CN1C(=O)/C(=C\c2ccccc2Cl)Oc2ccccc21)NCc1cccnc1,18%,-13%,-17,-5%,-37%,9
CCOc1ccccc1-c1ccc(C(=O)O)o1,·,·,i,·,·,-3
Oc1ccc2c(c1)OCC1(O)Cc3cc(O)c(O)cc3C21 (stereo unspecified),13µM*,·,·,25µM*,·,·
Cc1ccc2nc(-c3ccccc3)cc(C(=O)N3CCN(S(=O)(=O)c4c(C)noc4C)CC3)c2c1,?,12µM*,·,?,10µM*,·
O=C(c1cc(-c2ccncc2)nc2ccccc12)N1CCN(c2ccc(N3CCOCC3)nn2)CC1,5%,12µM*,26,·,?,2
O=[N+]([O-])c1ccc(NC(=S)N2CCN(c3ccccc3)CC2)cc1,-5%,14%,-4,12%,16%,-1
Cc1ccc(C(=O)Nc2cccc3ccccc23)cc1,6%,48%,35*,-15%,30%,29*
CCC(=O)Nc1ccccc1C(=O)OCC(=O)c1ccccc1,-3%,329%,89*,19%,i,20*
O=C(O)c1cc(=O)[nH]c2ccccc12,-5%,·,·,11%,·,·
Cc1ccc(CNC(=O)COC(=O)c2ccc(S(=O)(=O)N3CCOCC3)cc2)cc1,-7%,·,·,3%,·,·
COc1cccc(NC2SC(=O)N(c3ccccc3)C2=O)c1 (stereo unspecified),13%,103%,61*,4%,-1%,43*
CCC(C)(C)NC(=O)C(c1ccccn1)N(C(=O)c1csnn1)c1ccc(C)cc1 (stereo unspecified),1%,19%,17,0%,34%,-1
COC(=O)/C=C/c1ccc(OC(=O)c2ccncc2)cc1,13%,10%,-16,14%,13µM*,5
CC(Nc1cc(N2CCN(C(=O)C(C)(C)C)CC2)ccc1[N+](=O)[O-])c1ccccc1 (stereo unspecified),?,8.3µM*,-10,?,2.1µM*,-2
CCOc1ccc(CCNC(=O)CCc2nnc3ccc(N4CCCCC4)nn23)cc1OCC,-4%,?,6,-3%,5.2µM*,-3
COc1cc(C2CC(=O)c3c([nH]c(C(=O)OCCOC(C)C)c3C)C2)cc(OC)c1OC (stereo unspecified),12%,7.4µM*,-14,?,?,-3
CCCCCCCCN1C(=O)[C@H](CC(=O)NCCCOCCCC)C[C@@]2(C(=O)OC)CC(C)(C)CC=C12,-3%,·,·,·,·,·
O=C(COC(=O)Cc1ccccc1)Nc1ccc(SC(F)F)cc1,7%,1%,8,4%,22%,11
COc1cc(NC(=O)c2cc(-n3cnnc3)ccc2Cl)cc(OC)c1,-4%,2%,-8,-21%,13µM*,-5
Cc1cc(=O)c(C(=O)O)nn1-c1ccccc1C(F)(F)F,-6%,7%,1,-14%,0%,-1
Cc1ccc(-n2nc3c(=O)n(C(C)C(=O)NCCC4=CCCCC4)nc(C)c3c2C)cc1 (stereo unspecified),0%,?,1,10µM*,9.3µM*,9
Cc1ccc(OCC(=O)Nc2ccc(-c3nc4ccc(C)cc4o3)cc2)cc1,·,·,80*,·,·,34*
CCOc1cc(CNn2cnnc2)cc(Cl)c1OCC(=O)NC(C)(C)C,-6%,11%,11,-12%,35%,-1
CCOC(=O)N1CCN(C(=O)c2cc(COc3ccc4ncccc4c3)on2)CC1,12%,?,-8,7.9µM*,i,-2
SMILES,AMA1 RON2 block,Pf growth 48h,Shiga toxin inh,HCV inhibitor,Pf growth 96h,CHX counter
CCOC(=O)c1c(-c2ccccc2)oc2ccc(O)c(CN3CCCC3)c12,14%,1.9µM*,-20,-24%,1µM*,1
CC(=O)NC(c1cccc(F)c1)c1nc(-c2cc(F)cc(Cl)c2)cs1 (stereo unspecified),10%,·,·,·,·,·
COC(=O)c1ccc(CN2C(=O)C3CCCCC3C2=O)o1 (stereo unspecified),-2%,3.3µM*,11,15%,60%,-4
CCCOc1ccc(/C(O)=C2/C(=O)C(=O)N(CCCn3ccnc3)C2c2ccco2)cc1 (stereo unspecified),6%,50%,28,13%,99%,28*
COc1ccc(C2/C=C\CN(Cc3ccccc3)C(C)C(=O)N2Cc2ccc(F)cc2)cc1 (stereo unspecified),·,·,62*,·,·,36*
O=C(CN1CCOCC1)NNc1c2ccccc2nc2ccccc12,9%,?,47,8.9µM*,?,16
Cc1ccc(C(C)C)c(Oc2cnccn2)c1,16%,3%,-2,10%,34%,-6
CCOC(=O)COc1ncn(-c2ccccc2)n1,-1%,·,-6,7%,?,-1
Cc1cccc(OCc2nnc(SCC(=O)N(C)C3CCCCC3)o2)c1,16%,?,·,22%,-12%,·
CC(=O)C[C@H](O)CC(=O)[C@H]1OC(=O)[C@H](C)C/C=C\Cc2ccccc21,32%,71%,·,-12%,34%,·
Clc1ccc(CNc2ncccn2)cc1,5%,15%[0.00184 µM],43*,10%,68%,26*
CCOc1ccc(C(=S)N2CCCC2)c(OCC)c1,7%,?,-7,-25%,?,-1
C=CCOc1ccc(/C(O)=C2/C(=O)C(=O)N(CCCn3ccnc3)C2c2cccs2)cc1 (stereo unspecified),-18%,50%,137*,-17%,?,49*
CC(c1ccccc1)n1cnc2ccccc21 (stereo unspecified),-5%,-18%,19,2%,32%,8
COc1cccc(CCN2C(=O)CCC3=C2CCC3=O)c1,-2%,·,·,·,·,·
CN(Cc1ccccc1)C(=O)CCn1c(=O)c2cccn2c2cccnc21,-4%,?,14,5%,?,-1
CC(C)(C)c1ccc(C(=O)Nc2cccc3c(=O)[nH][nH]c(=O)c23)cc1,-8%,242%,55*,?,?,56*
O=[N+]([O-])c1ccc(CSc2nnc(SCc3ccc(Cl)cc3)s2)cc1,-10%,17%,-8,?,?,1
